Compounds with a hit are over-represented: about 6.8% of the library has one in this group of screens.
C diff HTS: inhibitors of Clostridium difficile growth; actives 0.25% (n = 86,000); AID 1259249; Clostridium difficile clinical isolate growth, OD600, 24 h; hits give low values; growth activity, negative = inhibition, % at 16 µg/mL (by protocol);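 active = mean growth activity at or below -80% and every replicate also at or below -80%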;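 note: 0% = DMSO wells and -100% = levofloxacin 16 µg/mL wells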
Pf Dd2 growth: inhibitors of Plasmodium falciparum Dd2 growth; activity change, % at 10 µM; P. falciparum Dd2 growth, SYBR Green, 72 h; hits give low values; actives 2.3% (n = 94,000); AID 1159554; in the data active = activity change below about -80%
T cruzi growth-1: blocks T. cruzi growth in NIH3T3 culture | inhibition, % at 8.34 µM | T. cruzi beta-gal in NIH3T3, GalScreen luminescence, 90 h | actives 5.9% (n = 77,000);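 active = mean inhibition above about 93%, with at least 55% of replicates each passing it, limit read from the data, passing the limit was not always enough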
T cruzi growth-2: Trypanosoma cruzi proliferation inhibition; shares compounds with T cruzi growth-1; actives 72% (n = 5,600); T. cruzi beta-gal in NIH3T3, GalScreen luminescence, 90 h; inhibition, % at 8.35 µM;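 active = mean replicate inhibition above about 95% and at least 55% of replicates individually reaching it, limit read from the data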
T cruzi growth-3: Trypanosoma cruzi proliferation inhibition; shares compounds with T cruzi growth-1; T. cruzi beta-gal in NIH3T3, GalScreen luminescence, 90 h; inhibition, % at 2.09 µM; actives 21% (n = 5,600); AID 651740;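 active = mean inhibition above about 95%, with at least 55% of replicates also reaching it, limit read from the data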;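 note: plate controls were neutral control median for no effect and positive control median for full effect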
3T3 cytotox: NIH/3T3 (mouse) viability loss | NIH/3T3 viability, CellTiter-Glo ATP luminescence, 90 h | AID 651742 | shares compounds with T cruzi growth-1 | cytotoxicity (signal decrease), % at 8.35 µM | actives 14% (n = 5,600);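 active = mean signal decrease across replicates above about 35% based on untreated-well scatter, with enough replicates individually passing, limit read from the data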;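 note: 0% = median of neutral control wells and 100% = median of positive control wells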
3T3 cytotox 2: cytotoxicity in mouse NIH/3T3 fibroblasts; shares compounds with T cruzi growth-1; NIH/3T3 viability, CellTiter-Glo ATP luminescence, 90 h; inhibition, % at 24.9 µM; actives 56% (n = 5,600);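 active = mean loss of cell viability signal at or above a set limit, and enough replicates individually reaching it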;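 note: 0% = median of neutral control wells and 100% = median of positive control wells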
Active calls of the source: *; ? = inconclusive; / = no result given.

SMILES | C diff HTS | Pf Dd2 growth | T cruzi growth-1 | T cruzi growth-2 | T cruzi growth-3 | 3T3 cytotox | 3T3 cytotox 2
COc1cccc(-c2ccc3c(c2)[C@@H]2[C@@H](CCN2S(=O)(=O)c2ccccc2F)[C@@H](CO)N3)c1 | 22.0 | 10.6 | ? | 97.8* | 105.2* | 27.9 | 100.9*
O=C(C1CC1)N1CCCCN2[C@@H](CO)[C@@H](c3ccc(C#CC4(O)CCCC4)cc3)[C@@H]2C1 | -3.5 | 26.0 | 13.6 | / | / | / | /
Cc1ccccc1-c1ccc2c(c1)O[C@H](CN(C)C(=O)Nc1ccccc1)[C@@H](C)CN([C@@H](C)CO)S2(=O)=O | -9.7 | -41.0 | 91.9* | 102.2* | 56.0 | ? | 63.8*
Cc1cccc(-c2ccc([C@H]3[C@@H](CO)N4CCCCN(Cc5ccncc5)C[C@H]34)cc2)c1 | -11.7 | -51.2 | 86.1 | / | / | / | /
C[C@H]1CN([C@@H](C)CO)C(=O)c2cccc(NC(=O)CCCCCC(=O)Nc3ccccc3N)c2O[C@@H]1CN(C)Cc1ccc2c(c1)OCO2 | / | -92.4* | 126.6* | 107.1* | 108.2* | -0.9 | 24.9*
C[C@H](CO)N1C[C@H](C)[C@H](CN(C)C(=O)CC2CC2)Oc2cc(C#CCC3CCCC3)ccc2S1(=O)=O | 4.1 | -65.7 | 120.8* | 99.3* | 62.9 | 2.0 | 104.5*
CN(C)CC#Cc1ccc([C@@H]2[C@H](CO)N3CCCCN(S(=O)(=O)c4ccccc4F)C[C@@H]23)cc1 | 2.6 | -48.1 | 103.5* | 110.3* | 8.0 | 12.9 | 75.9*
C[C@@H]1CCCCO[C@@H](CN(C)C(=O)Nc2cccc3ccccc23)[C@H](C)CN([C@H](C)CO)C(=O)c2cc(NS(=O)(=O)c3ccc(Cl)cc3)ccc2O1 | -4.2 | -14.4 | 89.8 | / | / | / | /
CCN1[C@@H]2c3ccc(C4=CCCCC4)c(=O)n3C[C@H]1[C@H](CO)[C@H]2C(=O)NCc1ccccn1 | 0.1 | 2.8 | 25.7 | / | / | / | /
CC(C)NC(=O)N1CCCCN2[C@H](C1)[C@@H](c1ccc(C#Cc3ccccc3F)cc1)[C@@H]2CO | 3.9 | -28.0 | 89.3 | / | / | / | /
COc1ccc(CN(C)C[C@@H]2Oc3ccc(NC(=O)NC4CCCCC4)cc3C(=O)N([C@@H](C)CO)C[C@H]2C)cc1 | 2.8 | 0.8 | / | / | / | / | /
C[C@@H]1CCCCO[C@@H](CN(C)C(=O)NC2CCCCC2)[C@@H](C)CN([C@H](C)CO)C(=O)c2cc(NC(=O)Nc3ccc(F)cc3)ccc2O1 | 14.3 | 25.6 | 67.2 | / | / | / | /
CN(C)C(=O)c1cccc(-c2ccc3c(c2)[C@H]2[C@H](CCN2C(=O)c2ccc4c(c2)OCO4)[C@H](CO)N3)c1 | 1.2 | -13.9 | 63.7 | / | / | / | /
CCC(=O)N1[C@@H]2c3ccc(-c4ccncc4)c(=O)n3C[C@H]1[C@H](CO)[C@H]2C(=O)NC1Cc2ccccc2C1 | -5.1 | / | -51.4 | / | / | / | /
O=C(CN1CCOCC1)N1CCCCN2[C@H](CO)[C@@H](c3ccc(C#Cc4ccccc4F)cc3)[C@H]2C1 | 1.6 | -7.7 | 109.7* | 97.5* | -12.4 | 53.7* | 94.9*
CO[C@H]1CN(C)C(=O)c2ccc(NC(=O)C3CCOCC3)cc2OC[C@H](C)N(C(C)=O)C[C@@H]1C | / | 22.0 | / | / | / | / | /
COCC(=O)N(C)C[C@H]1Oc2ncc(C#CC3(O)CCCC3)cc2C(=O)N([C@H](C)CO)C[C@H]1C | -3.1 | 14.1 | 8.5 | / | / | / | /
C[C@H](CO)N1C[C@H](C)[C@H](CN(C)C(=O)NC2CCCC2)Oc2ncc(C#CC3CCCCC3)cc2C1=O | 7.7 | -50.8 | 92.9 | / | / | / | /
CC(C)NC(=O)Nc1ccc2c(c1)C(=O)N([C@@H](C)CO)C[C@@H](C)[C@H](CN(C)Cc1ccc3c(c1)OCO3)OCCCC[C@H](C)O2 | -0.6 | -52.3 | 18.2 | / | / | / | /
OC[C@@H]1[C@@H](c2ccc(C3=CCCC3)cc2)[C@@H]2CN(CCC(F)(F)F)CCCCN12 | -10.3 | -27.1 | 88.6 | / | / | / | /
O=S(=O)(c1ccc(F)cc1)N1CCCCN2[C@H](CO)[C@H](c3ccc(-c4ccccc4F)cc3)[C@@H]2C1 | 1.4 | 18.0 | 110.6* | 104.3* | 74.5 | 24.1 | 93.6*
Cc1ccccc1-c1ccc2c(c1)O[C@H](CN(C)Cc1ccncc1)[C@H](C)CN([C@@H](C)CO)S2(=O)=O | -1.3 | -54.7 | 96.8* | 106.7* | 74.7 | 51.5* | ?
CCC(=O)NC[C@H]1[C@@H](c2ccc(C3=CCCC3)cc2)[C@@H](CO)N1C(=O)CC | 12.6 | -4.0 | / | / | / | / | /
O=C(c1ccccn1)N1CC[C@H]2[C@H](CO)Nc3ccc(C#Cc4cccnc4)cc3[C@H]21 | 2.6 | -19.8 | 77.3 | / | / | / | /
C[C@H]1CN([C@@H](C)CO)C(=O)CCCn2cc(nn2)CO[C@H]1CN(C)S(=O)(=O)c1cn(C)cn1 | / | -14.4 | 38.3 | / | / | / | /
SMILES | C diff HTS | Pf Dd2 growth | T cruzi growth-1 | T cruzi growth-2 | T cruzi growth-3 | 3T3 cytotox | 3T3 cytotox 2
C[C@@H]1CCCCO[C@@H](CN(C)C(=O)CCCN(C)C)[C@H](C)CN([C@@H](C)CO)C(=O)c2cc(NS(C)(=O)=O)ccc2O1 | -3.4 | 20.3 | 31.0 | / | / | / | /
Cc1ccc(S(=O)(=O)N2CC[C@@H]3[C@H]2c2cc(-c4ccccc4F)ccc2N[C@@H]3CO)cc1 | -2.0 | 8.9 | ? | 99.0* | 75.7 | 37.9* | 100.5*
Cc1ccc(S(=O)(=O)Nc2ccc3c(c2)C(=O)N([C@@H](C)CO)C[C@@H](C)[C@@H](CN(C)CC2CC2)OCCCC[C@@H](C)O3)cc1 | -3.4 | -27.7 | ? | 81.3 | 25.9 | -12.9 | -13.7
C[C@@H]1CN([C@@H](C)CO)C(=O)c2cc(NC(=O)CCC(F)(F)F)ccc2O[C@@H](C)CCCCO[C@@H]1CN(C)S(=O)(=O)c1cccs1 | 5.7 | -62.7 | 38.8 | / | / | / | /
O=C(C[C@H]1C[C@@H]2c3cc(NC(=O)c4cccnc4)ccc3O[C@@H]2[C@H](CO)O1)NCc1cccnc1 | / | 11.2 | 97.8* | 15.2 | -20.5 | 6.3 | 7.2
O=S(=O)(c1ccc(F)cc1)N1CCCCN2[C@@H](CO)[C@@H](c3ccc(-c4ccccc4F)cc3)[C@@H]2C1 | 2.0 | -62.7 | 81.1 | / | / | / | /
C[C@@H]1CN([C@H](C)CO)S(=O)(=O)c2ccc(C#CC(C)(C)O)cc2O[C@H]1CN(C)CC1CCCC1 | / | -21.1 | 5.0 | / | / | / | /
C[C@H]1CN([C@@H](C)CO)C(=O)c2cccc(NS(=O)(=O)c3ccc(Cl)cc3)c2O[C@H]1CN(C)Cc1ccncc1 | 2.1 | 11.4 | 38.1 | / | / | / | /
CC(C)C#Cc1ccc2c(c1)O[C@H](CN(C)CC1CC1)[C@H](C)CN([C@@H](C)CO)S2(=O)=O | / | -37.7 | 50.5 | / | / | / | /
CCCC#Cc1ccc([C@@H]2[C@@H](CO)N3CCCCN(S(=O)(=O)c4ccccc4C)C[C@H]23)cc1 | 42.6 | -55.1 | 119.3* | 104.9* | ? | 13.9 | 106.1*

Screening data from PubChem BioAssay.
